Data reported in PubChem BioAssay (NCATS).
Inconclusive results are not listed. Active and inactive are the calls of the source. Unless noted, calls come from the whole dose curve; as a rule, active = well fitted curve in the direction sought with a large enough effect; inconclusive = small, poorly fitted or top-dose-only effect, or another doubt; inactive = no such curve, though single readings can be large; an effect the other way counts as inactive or inconclusive.

Experiments:
[1] = target: Lysosomal acid glucosylceramidase (Homo sapiens) (UniProt P04062); experiment: Glucocerebrosidase-p2 (AID 348; in the data active = potency below about 10 µM; note: potency is the fitted concentration of half-maximal effect); conditions: purified GBA, blue fluorogenic substrate, 40 min
Chain of Lysosomal acid glucosylceramidase (Homo sapiens) (P04062 whole entry, looked up): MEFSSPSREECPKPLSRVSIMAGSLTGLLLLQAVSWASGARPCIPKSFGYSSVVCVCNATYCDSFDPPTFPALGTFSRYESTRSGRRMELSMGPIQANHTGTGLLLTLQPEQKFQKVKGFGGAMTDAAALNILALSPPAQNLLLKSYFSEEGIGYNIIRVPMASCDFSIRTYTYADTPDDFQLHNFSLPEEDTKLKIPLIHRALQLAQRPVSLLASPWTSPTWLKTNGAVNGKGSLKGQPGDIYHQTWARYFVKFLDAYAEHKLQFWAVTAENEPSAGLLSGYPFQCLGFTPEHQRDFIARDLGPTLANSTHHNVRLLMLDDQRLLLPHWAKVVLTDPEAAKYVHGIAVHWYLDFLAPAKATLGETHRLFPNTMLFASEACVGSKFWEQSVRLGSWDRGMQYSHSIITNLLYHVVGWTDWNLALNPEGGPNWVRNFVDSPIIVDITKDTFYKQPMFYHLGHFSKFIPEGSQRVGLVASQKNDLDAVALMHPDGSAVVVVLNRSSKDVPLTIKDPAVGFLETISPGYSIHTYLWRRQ
Summary of the method: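 Normal human glucocerebrosidase (0.2 nM) with blue fluorogenic substrate (80 uM final) in citrate/phosphate pH 5.9 with 10mM sodium taurocholate, 0.01% tween-20; 40 min RT, NaOH/glycine stop; fluorescence Ex 365/Em 440; AC50 from a titration from 0.6 nM upwards.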

[2] = AP1 Signaling Pathway (AID 357; active = well fitted curve in either direction with a large enough effect, not every such curve was filed as active;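 note: ME-180 reporter cells stimulated with EGF at its EC50 level; % is set by controls: 0 for no effect and ±100 for the full control effect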); conditions: ME-180 AP-1-bla reporter, EGF-induced, beta-lactamase ratio, 5 h; at 7.69 µM (top of the series) unless noted
Summary of the method: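 Modulation of EGF-driven AP-1 transcription was assessed with a beta-lactamase reporter in ME-180 cells. Compound and EC50 EGF were co-incubated 5 hours at 37 °C before 2.5-hour CCF4 loading at room temperature and dual-emission reading.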

[3] = target: Cytochrome P450 1A2 (Homo sapiens) (UniProt P05177); experiment: p450-cyp1a2 (AID 410; calls by dose curve; note: potency is the fitted concentration of half-maximal effect); conditions: recombinant CYP1A2, luciferin-ME demethylation, luminescence; series mostly up to 57 µM
Chain of Cytochrome P450 1A2 (Homo sapiens) (P05177 whole entry, looked up): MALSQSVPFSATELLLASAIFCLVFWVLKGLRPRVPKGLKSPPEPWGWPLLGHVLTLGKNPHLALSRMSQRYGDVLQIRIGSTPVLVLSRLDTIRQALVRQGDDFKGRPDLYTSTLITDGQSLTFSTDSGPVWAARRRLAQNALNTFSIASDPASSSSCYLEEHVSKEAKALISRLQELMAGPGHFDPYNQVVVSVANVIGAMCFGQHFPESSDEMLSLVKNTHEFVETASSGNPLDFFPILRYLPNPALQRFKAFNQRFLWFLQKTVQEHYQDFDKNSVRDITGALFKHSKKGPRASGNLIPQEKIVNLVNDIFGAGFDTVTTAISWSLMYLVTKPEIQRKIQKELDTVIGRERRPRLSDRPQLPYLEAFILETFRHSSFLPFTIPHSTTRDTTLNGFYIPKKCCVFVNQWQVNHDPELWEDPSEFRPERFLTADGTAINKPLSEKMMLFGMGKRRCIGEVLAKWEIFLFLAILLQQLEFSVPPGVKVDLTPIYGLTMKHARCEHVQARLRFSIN
Summary of the method: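 Read-out is luminescence from luciferin produced by CYP1A2 demethylation of Luciferin-ME (100uM, at Km). Detection reagent stopped the 60 min NADPH-dependent reaction; signals were normalized to 57 uM furafylline.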

[4] = NFAT Signaling Pathway (AID 444; active = well fitted curve in either direction with a large enough effect, not every such curve was filed as active;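 note: carbachol stimulus at about its EC50 of 1 µM final; % is set by controls: 0 for no effect and ±100 for the full control effect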); conditions: Jurkat NFAT-bla M1, carbachol, beta-lactamase ratio, 5 h; at 7.69 µM (top of the series) unless noted
Summary of the method: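 Read-out: CCF4 FRET ratio (460 nm/530 nm) after 1 h RT dye loading, used for %activity and AC50 from titration series. Cells: Jurkat NFAT-β-lactamase/M1 line, treated with compound plus 1 uM carbachol for 5 h, 37 °C.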

[5] = Stat Signaling Pathway (AID 446; active = well fitted curve in either direction with a large enough effect, not every such curve was filed as active;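 note: ME-180 cervical cancer cells given 40 pM IL-6 alongside compound; SIE-controlled beta-lactamase reporter measured as 460/530 nm FRET emission ratio; % is set by controls: 0 for no effect and ±100 for the full control effect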); conditions: ME-180 (cervical carcinoma) SIE beta-lactamase reporter, IL-6 stimulated, 5 h; at 7.69 µM (top of the series) unless noted
Summary of the method: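 Overnight-plated ME-180 cells bearing a STAT Inducible Element beta-lactamase reporter; 5 h co-exposure to compound and 40 pM IL-6; values normalized to 300 pM IL-6 and 125 nM JAK inhibitor controls.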

[6] = target: Glucocorticoid receptor (Homo sapiens) (UniProt P04150); experiment: GR-GFP Redistribution (AID 450;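 active = compounds whose dose series gives a full or clear partial fitted curve of increased nuclear translocation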; note: potency is the fitted concentration of half-maximal effect); conditions: U2OS GR-GFP nuclear translocation, laser cytometry, 2 h
Chain of Glucocorticoid receptor (Homo sapiens) (P04150 whole entry, looked up, the tested form may be a part): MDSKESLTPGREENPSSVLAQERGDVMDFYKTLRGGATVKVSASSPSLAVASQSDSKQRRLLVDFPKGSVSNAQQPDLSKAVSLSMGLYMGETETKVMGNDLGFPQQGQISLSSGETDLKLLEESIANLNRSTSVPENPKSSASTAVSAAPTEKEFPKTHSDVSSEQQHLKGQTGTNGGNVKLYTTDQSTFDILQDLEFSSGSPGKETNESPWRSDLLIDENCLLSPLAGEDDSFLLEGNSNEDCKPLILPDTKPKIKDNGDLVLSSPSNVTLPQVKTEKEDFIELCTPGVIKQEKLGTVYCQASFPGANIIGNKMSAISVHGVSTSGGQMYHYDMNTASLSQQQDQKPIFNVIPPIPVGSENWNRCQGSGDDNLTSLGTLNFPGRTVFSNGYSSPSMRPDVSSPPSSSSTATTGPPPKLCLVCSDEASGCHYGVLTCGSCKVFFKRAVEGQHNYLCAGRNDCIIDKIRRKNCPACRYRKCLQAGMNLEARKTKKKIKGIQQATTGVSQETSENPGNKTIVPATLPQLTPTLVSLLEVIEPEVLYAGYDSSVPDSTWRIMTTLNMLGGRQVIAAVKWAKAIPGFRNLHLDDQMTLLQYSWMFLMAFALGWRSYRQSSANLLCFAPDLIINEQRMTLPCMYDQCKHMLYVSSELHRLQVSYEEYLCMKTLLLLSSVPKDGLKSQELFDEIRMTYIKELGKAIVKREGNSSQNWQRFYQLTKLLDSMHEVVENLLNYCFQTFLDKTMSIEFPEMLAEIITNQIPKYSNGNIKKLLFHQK

[7] = target: Glucocorticoid receptor (Homo sapiens) (UniProt P04150); experiment: GR-EFC Redistribution (AID 451; calls by dose curve; note: potency is the fitted concentration of half-maximal effect); conditions: CHO-K1 GR-EFC translocation, beta-gal luminescence, 2 h
Summary of the method: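 Translocation of GR-ED fusion to nuclear EA restores b-gal, read by luminescence after 1 h room-temperature detection. Engineered CHO-K1 biosensor cells, 1,000/well, exposed 2 h at 37 C to titrations up to 46 uM final.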

[8] = target: Mitogen-activated protein kinase 10 (Mus musculus) (UniProt Q61831); experiment: JNK3 AlphaScreen Assay (AID 530; active = well fitted curve in either direction with a large enough effect, not every such curve was filed as active;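 note: kinase came from lysate of stimulated human HepG2 cells; signal reports phosphorylation of biotinylated GST-cJun 1-79 at Ser73 with 10 µM ATP; % is set by controls: 0 for no effect and ±100 for the full control effect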); conditions: JNK3 lysate, c-Jun phosphorylation; series mostly up to 57.1 µM
Summary of the method: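 Kinase buffer: 20 mM Tris-HCl pH 7.6, 10 mM MgCl2, 1 mM DTT, 0.1 mM Na3VO4, 0.01% Tween-20; ATP 10 uM. Substrate biotin-GST-cJun(1-79), enzyme from activated HepG2 lysates. Detection by Ser73 phospho-antibody AlphaScreen.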

[9] = target: 3',5'-cyclic-AMP phosphodiesterase 4B (Homo sapiens) (UniProt Q07343); experiment: qHTS Assay for Inhibitors of PDE-IV (AID 607; active = well fitted activation curve with a large enough effect in the main read-out, with a control signal flat, not every such curve was filed as active; note: % of control where 0% means no effect); conditions: HEK293 ACTOne CNG channel cells, membrane potential fluorescence; series mostly up to 22.9 µM
Chain of 3',5'-cyclic-AMP phosphodiesterase 4B (Homo sapiens) (Q07343 whole entry, looked up): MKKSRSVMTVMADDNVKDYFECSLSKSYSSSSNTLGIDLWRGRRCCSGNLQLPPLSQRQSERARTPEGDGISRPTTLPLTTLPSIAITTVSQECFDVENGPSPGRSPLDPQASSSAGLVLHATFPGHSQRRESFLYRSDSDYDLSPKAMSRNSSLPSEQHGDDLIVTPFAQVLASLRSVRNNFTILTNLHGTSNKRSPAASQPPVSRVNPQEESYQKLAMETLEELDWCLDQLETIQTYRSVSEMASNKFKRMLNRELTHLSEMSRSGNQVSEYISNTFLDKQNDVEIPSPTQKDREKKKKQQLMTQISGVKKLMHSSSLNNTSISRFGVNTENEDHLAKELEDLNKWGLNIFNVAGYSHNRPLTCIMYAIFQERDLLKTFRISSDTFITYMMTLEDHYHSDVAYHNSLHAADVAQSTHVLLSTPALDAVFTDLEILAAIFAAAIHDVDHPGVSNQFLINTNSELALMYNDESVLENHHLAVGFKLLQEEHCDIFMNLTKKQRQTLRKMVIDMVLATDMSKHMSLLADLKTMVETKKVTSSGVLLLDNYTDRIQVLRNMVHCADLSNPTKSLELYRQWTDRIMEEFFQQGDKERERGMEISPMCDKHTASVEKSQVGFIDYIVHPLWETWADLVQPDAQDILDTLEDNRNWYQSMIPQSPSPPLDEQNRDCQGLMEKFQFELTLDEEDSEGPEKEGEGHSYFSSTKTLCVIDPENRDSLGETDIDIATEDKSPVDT
Summary of the method: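 Live HEK293 cells with a modified cyclic nucleotide-gated (CNG) channel report intracellular cAMP via membrane-potential dye fluorescence (ex 535/em 590 nm). Endogenous PDE-IV was targeted. Compounds were tested at up to 22.9 uM final; RO 20-1724 100 uM served as control.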

[10] = target: Cytochrome P450 2C9 (Homo sapiens) (UniProt P11712); experiment: qHTS Assay for Inhibitors and Substrates of Cytochrome P450 2C9 (AID 883); conditions: recombinant CYP2C9, luciferin-H luminescence, 60 min; series mostly up to 57.1 µM; note: potency is the fitted concentration of half-maximal effect; nearly all actives have a fitted effect of over 60% in size
Summary of the method: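 Luminescent read-out of deoxyluciferin hydroxylation, normalized to 57uM sulphaphenazole (AC100). Reaction: 10nM enzyme, 100uM Luciferin-H (equal to KM), 25mM KPO4, 10 min compound preincubation, then 60 min with NADPH regeneration, both at 37C.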

[11] = target: Cytochrome P450 3A4 (Homo sapiens) (UniProt P08684); experiment: qHTS Assay for Activators of Cytochrome P450 3A4 (AID 885); conditions: recombinant CYP3A4, Luciferin-PPXE luminescence, 60 min; series mostly up to 57.1 µM; note: nearly all actives have a fitted effect of over 65% in size
Chain of Cytochrome P450 3A4 (Homo sapiens) (P08684 whole entry, looked up): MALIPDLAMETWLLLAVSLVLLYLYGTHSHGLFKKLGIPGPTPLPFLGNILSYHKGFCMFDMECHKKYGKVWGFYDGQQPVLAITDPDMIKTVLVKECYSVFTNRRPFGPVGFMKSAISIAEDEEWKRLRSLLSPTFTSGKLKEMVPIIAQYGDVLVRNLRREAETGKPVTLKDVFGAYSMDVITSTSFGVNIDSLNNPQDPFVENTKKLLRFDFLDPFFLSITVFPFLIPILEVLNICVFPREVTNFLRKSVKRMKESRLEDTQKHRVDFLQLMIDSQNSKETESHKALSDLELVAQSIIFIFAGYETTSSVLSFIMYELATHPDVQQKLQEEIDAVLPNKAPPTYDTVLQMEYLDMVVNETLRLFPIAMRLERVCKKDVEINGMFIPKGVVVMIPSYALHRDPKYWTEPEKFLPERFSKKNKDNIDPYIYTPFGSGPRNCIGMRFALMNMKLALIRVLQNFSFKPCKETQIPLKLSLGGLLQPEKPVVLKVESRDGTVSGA
Summary of the method: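 Using 20nM recombinant human CYP3A4 in potassium phosphate (200mM), substrate Luciferin-PPXE at 25uM, luminescent luciferin detection followed a 60-min RT NADPH reaction; data scaled to 57 uM ketoconazole.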

[12] = qHTS Assay for Lipid Storage Modulators (AID 1519; calls by dose curve); conditions: Drosophila S3 cells, BODIPY lipid droplet/cell ratio, laser cytometry, cells loaded with oleic acid; for activity change, negative = inhibition: at 57.5 µM (top of the series)
Summary of the method: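 Cells seeded at 5,000 per well were treated with compounds over a concentration series and loaded with oleic acid (400 uM, as added). Lipid droplet fluorescence (488 nm excitation, 500-530 nm channel) was read by laser-scanning cytometry and normalized to 20 uM Triacsin C.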

[13] = target: Dual specificity protein kinase CLK4 (Homo sapiens) (UniProt Q9HAZ1); experiment: qHTS Assay for Inhibitors of CDC-like Kinase 4 (Kinase-Glo Assay) (AID 1770); conditions: recombinant Clk4, Kinase-Glo ATP depletion luminescence; series mostly up to 66.7 µM; note: % is set by controls: 0 for no effect and ±100 for the full control effect; nearly all actives have a fitted effect of over 65% in size
Chain of Dual specificity protein kinase CLK4 (Homo sapiens) (Q9HAZ1 whole entry, looked up): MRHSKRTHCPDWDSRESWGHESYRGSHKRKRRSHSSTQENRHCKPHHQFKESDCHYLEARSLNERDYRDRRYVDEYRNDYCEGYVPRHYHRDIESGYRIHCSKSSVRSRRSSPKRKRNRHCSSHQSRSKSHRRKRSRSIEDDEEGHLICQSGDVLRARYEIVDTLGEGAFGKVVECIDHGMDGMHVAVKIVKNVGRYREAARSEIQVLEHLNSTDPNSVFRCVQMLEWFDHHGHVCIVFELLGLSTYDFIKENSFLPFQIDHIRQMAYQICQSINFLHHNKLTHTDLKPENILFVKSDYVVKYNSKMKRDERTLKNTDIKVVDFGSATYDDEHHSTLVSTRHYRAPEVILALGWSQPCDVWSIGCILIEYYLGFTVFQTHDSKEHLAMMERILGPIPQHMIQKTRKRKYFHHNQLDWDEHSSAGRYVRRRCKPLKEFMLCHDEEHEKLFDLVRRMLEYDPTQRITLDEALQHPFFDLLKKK
Summary of the method: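 25 nM Clk4 with 100 uM RS repeat peptide and 1 uM ATP (final) in Tris pH7.5, 10 mM MgCl2, 4.5 h at room temperature. Remaining ATP measured by Kinase-Glo luciferase luminescence.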

[14] = target: Dual specificity protein kinase CLK4 (Homo sapiens) (UniProt Q9HAZ1); experiment: qHTS Assay for Inhibitors of CDC-like Kinase 4 (ADP-FP Assay) (AID 1795); conditions: Transcreener ADP fluorescence polarization; series mostly up to 50 µM;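 note: recombinant human CLK4 phosphorylating RS repeat peptide at 1 µM ATP; % is set by controls: 0 for no effect and ±100 for the full control effect; nearly all actives have a fitted effect of over 60% in size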
Summary of the method: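 Recombinant Clk4 (6.25 nM) phosphorylated 100 uM RS repeat peptide with 1 uM ATP in 25 mM Tris pH 7.5, 10 mM MgCl2, 0.5 mM EGTA, 2.5 mM DTT, 0.01% Triton X-100 for 1 h. ADP was detected by Transcreener ADP2 competitive fluorescence polarization after 30 min at room temperature.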

[15] = target: Ubiquitin carboxyl-terminal hydrolase 1 (Homo sapiens) (UniProt O94782); experiment: Inhibitors of USP1/UAF1: Pilot qHTS (AID 504865); conditions: purified USP1/UAF1, Ub-rhodamine cleavage fluorescence; series mostly up to 54.9 µM; note: nearly all actives have a fitted effect of over 35% in size; note: potency is the fitted concentration of half-maximal effect
Chain of Ubiquitin carboxyl-terminal hydrolase 1 (Homo sapiens) (O94782 whole entry, looked up): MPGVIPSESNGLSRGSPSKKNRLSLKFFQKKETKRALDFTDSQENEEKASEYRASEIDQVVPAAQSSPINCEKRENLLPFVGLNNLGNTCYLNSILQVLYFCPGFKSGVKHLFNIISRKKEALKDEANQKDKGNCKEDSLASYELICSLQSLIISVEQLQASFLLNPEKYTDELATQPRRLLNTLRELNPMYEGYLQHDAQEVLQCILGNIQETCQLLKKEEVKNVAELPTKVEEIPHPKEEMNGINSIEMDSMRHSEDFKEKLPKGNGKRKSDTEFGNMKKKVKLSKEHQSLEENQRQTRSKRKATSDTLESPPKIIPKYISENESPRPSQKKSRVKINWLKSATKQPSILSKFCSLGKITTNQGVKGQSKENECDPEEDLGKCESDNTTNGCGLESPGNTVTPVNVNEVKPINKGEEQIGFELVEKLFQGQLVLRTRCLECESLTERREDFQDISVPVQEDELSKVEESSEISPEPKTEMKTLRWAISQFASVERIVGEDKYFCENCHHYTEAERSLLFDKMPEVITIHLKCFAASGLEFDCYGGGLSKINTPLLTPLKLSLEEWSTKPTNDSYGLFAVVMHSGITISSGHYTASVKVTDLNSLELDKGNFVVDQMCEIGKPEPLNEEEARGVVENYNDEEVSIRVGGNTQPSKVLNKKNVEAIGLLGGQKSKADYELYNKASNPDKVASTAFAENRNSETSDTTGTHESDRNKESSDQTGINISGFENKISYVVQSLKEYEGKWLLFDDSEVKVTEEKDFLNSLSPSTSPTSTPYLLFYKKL
Summary of the method: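 USP1/UAF1 complex at 1 nM preincubated 15 min at room temperature with compound, then Ub-Rho substrate added at 150 nM final. Fluorescence (480/540 nm) read kinetically in 50 mM HEPES pH 7.8, 0.5 mM EDTA, 1 mM TCEP, 0.1 mg/ml BSA, 0.01% Tween-20.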

[16] = Primary qHTS for small molecule stabilizers of the endoplasmic reticulum resident proteome: Secreted ER Calcium Modulated Protein (SERCaMP) assay (AID 1508630); conditions: SH-SY5Y GLuc-SERCaMP (Gaussia luciferase released on ER calcium loss) secretion, thapsigargin, luminescence; series mostly up to 38.4 µM; note: % is set by controls: 0 for no effect and ±100 for the full control effect
Summary of the method: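 The SH-SY5Y reporter protocol was run at 3 concentrations up to 38.3 uM (primary) or 11 concentrations (follow-up): 16 h compound, 100 nM thapsigargin for 4 h, then extracellular luciferase luminescence.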

[17] = target: Cytochrome P450 3A4 (Homo sapiens) (UniProt P08684); experiment: qHTS Assay for Inhibitors and Substrates of Cytochrome P450 3A4 (AID 884); conditions: recombinant CYP3A4, Luciferin-PPXE luminescence; series mostly up to 57.1 µM; note: potency is the fitted concentration of half-maximal effect; nearly all actives have a fitted effect of over 50% in size
Summary of the method: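 Luminescent readout of luciferin produced by CYP3A4 (20 nM) dealkylation of Luciferin-PPXE, 25 uM (its KM). NADPH-driven reaction ran 60 min at RT after 10 min compound preincubation; data scaled to 57 uM ketoconazole as 100% inhibition.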

[18] = target: Cytochrome P450 2D6 (Homo sapiens) (UniProt P10635); experiment: qHTS Assay for Inhibitors and Substrates of Cytochrome P450 2D6 (AID 891); conditions: recombinant CYP2D6, luciferin-ME EGE luminescence; series mostly up to 57.1 µM; note: potency is the fitted concentration of half-maximal effect; nearly all actives have a fitted effect of over 60% in size
Chain of Cytochrome P450 2D6 (Homo sapiens) (P10635 whole entry, looked up): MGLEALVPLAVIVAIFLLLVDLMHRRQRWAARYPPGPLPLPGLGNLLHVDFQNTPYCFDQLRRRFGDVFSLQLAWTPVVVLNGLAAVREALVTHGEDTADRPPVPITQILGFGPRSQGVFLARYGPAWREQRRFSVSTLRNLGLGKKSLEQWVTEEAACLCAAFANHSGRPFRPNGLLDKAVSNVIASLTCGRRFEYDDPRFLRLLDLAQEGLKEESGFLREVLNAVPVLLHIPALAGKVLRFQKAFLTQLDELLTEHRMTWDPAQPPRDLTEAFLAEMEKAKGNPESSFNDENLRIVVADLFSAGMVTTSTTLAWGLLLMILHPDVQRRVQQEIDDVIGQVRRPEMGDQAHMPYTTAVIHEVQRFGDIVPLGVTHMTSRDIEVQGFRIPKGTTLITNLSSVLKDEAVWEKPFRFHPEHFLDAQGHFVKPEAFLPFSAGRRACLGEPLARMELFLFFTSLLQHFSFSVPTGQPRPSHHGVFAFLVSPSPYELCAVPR
Summary of the method: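 Luminescent read-out of luciferin formed by 5 nM human CYP2D6 demethylating 30 uM Luciferin-ME EGE (Km level) over 60 min at room temperature after NADPH regeneration addition. Data normalized to full inhibition by 1.43 uM quinidine.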

[19] = measured here: cell count channel max response
[20] = measured here: lipid channel max response

COCCn1c(=O)c(-c2cccc(C#N)c2)nc2cnc(Oc3ccccc3)nc21
inactive: Potency [1] > 11.4 µM | activity change, negative = inhibition [2] -13% | activity change, negative = inhibition [4] 2.72% | activity, negative = inhibition [5] -11.3% | Potency [6] > 9.22 µM | Potency [7] > 46 µM | outcome [8] | Potency [9] | Potency [11] | activity change, negative = inhibition [12] -5.58% | Potency [13] | Potency [14] | Potency [15] | Potency [16]
-1.86%: max response [12, 19]
-8.56%: max response [12, 20]
active: Potency [3] 15.8 µM | Potency [10] 7.94 µM

CN(C)C(=O)c1ccc(-c2cncnc2NCCc2cnc[nH]2)cc1
30.3%: max response [12, 20]
29.1%: max response [12, 19]
inactive: Potency [1] > 11.4 µM | activity change, negative = inhibition [2] -9.74% | activity change, negative = inhibition [4] 18.2% | activity, negative = inhibition [5] -26.8% | Potency [6] > 46 µM | outcome [8] | Potency [9] | Potency [11] | activity change, negative = inhibition [12] 3.4% | Potency [13] | Potency [14] | Potency [16]
active: Potency [3] 12.6 µM | Potency [17] 6.31 µM | Potency [18] 0.794 µM

CC(=O)NCCNc1ncncc1-c1ccc(N(C)C)cc1
25.7%: max response [12, 19]
inactive: activity change, negative = inhibition [2] -11.6% | activity change, negative = inhibition [4] 9.49% | activity, negative = inhibition [5] 9.91% | Potency [6] > 46 µM | Potency [7] > 46 µM | outcome [8] | Potency [9] | Potency [11] | activity change, negative = inhibition [12] -9.91% | Potency [13] | Potency [14] | Potency [15] | Potency [16]
8.09%: max response [12, 20]
active: Potency [3] 6.31 µM | Potency [17] 2 µM

FC(F)(F)c1ccccc1-c1ccc2ncnc(NCc3cccnc3)c2c1
9.95%: max response [12, 19]
inactive: Potency [1] > 11.4 µM | activity change, negative = inhibition [2] 5.26% | activity change, negative = inhibition [4] 21.5% | activity, negative = inhibition [5] -18.4% | Potency [6] > 46 µM | Potency [7] > 46 µM | outcome [8] | Potency [11] | activity change, negative = inhibition [12] -7.13% | Potency [13] | Potency [14] | Potency [15] | Potency [16]
2.08%: max response [12, 20]
active: Potency [3] 1 µM | Potency [17] 1.58 µM | Potency [18] 1.58 µM

Cc1ccccc1-c1cc(NCc2ccccc2)ncn1
24.9%: max response [12, 19]
active: Potency [3] 3.98 µM | Potency [15] 20 µM
28.2%: max response [12, 20]
inactive: Potency [1] > 11.4 µM | activity change, negative = inhibition [2] 19.4% | activity change, negative = inhibition [4] -13.3% | Potency [6] > 46 µM | Potency [7] > 46 µM | outcome [8] | activity change, negative = inhibition [12] 4.42% | Potency [13] | Potency [14] | Potency [16]
